Experimental data reported in PubChem BioAssay (NCATS).
Results filed as inconclusive are left out. Unless noted, the call rests on the fitted dose curve; in most records, active means well fitted curve in either direction with a large enough effect (not every such curve was filed as active); inconclusive means small, poorly fitted or top-dose-only effect, or another doubt; inactive means flat fitted curve, though single readings scatter.

Tests used:
[1] = AP1 Signaling Pathway (AID 357); settings: ME-180 AP-1-bla reporter, EGF-induced, beta-lactamase ratio, 5 h; at 17.2 µM (top of the series) unless noted; further: on the % scale 0 is the no-effect control and ±100 the full control effect
Outline: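 ME-180 cells with beta-lactamase reporter under AP-1 response element, stimulated with EC50 EGF; compounds tested in titration series, 5 h at 37 °C. CCF4 substrate added 2.5 h at room temperature; 460/530 nm emission ratio gave %activity and AC50.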

[2] = NFAT Signaling Pathway (AID 444); settings: Jurkat NFAT-bla M1, carbachol, beta-lactamase ratio, 5 h; at 17.2 µM (top of the series) unless noted;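 further: carbachol stimulus at about its EC50 of 1 µM final; on the % scale 0 is the no-effect control and ±100 the full control effect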
Outline: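 Jurkat cells carrying an NFAT-driven β-lactamase reporter and co-transfected muscarinic M1 receptor were treated with compound plus carbachol (1 uM final, an EC50 level) for 5 h at 37 °C. CCF4 loading followed for 1 h at RT; 460/530 nm ratio gave %activity.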

[3] = Stat Signaling Pathway (AID 446); settings: ME-180 (cervical carcinoma) SIE beta-lactamase reporter, IL-6 stimulated, 5 h; at 17.2 µM (top of the series) unless noted;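 further: ME-180 cervical cancer cells given 40 pM IL-6 alongside compound; SIE-controlled beta-lactamase reporter measured as 460/530 nm FRET emission ratio; on the % scale 0 is the no-effect control and ±100 the full control effect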
Outline: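 IL-6/STAT signaling read in ME-180 cells via an SIE beta-lactamase reporter. Stimulus was 40 pM IL-6 (its AC50) for 5 hrs, so both activation and inhibition register.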

[4] = target: Glucocorticoid receptor (Homo sapiens) (UniProt P04150); assay: GR-GFP Redistribution (AID 450;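 active means compounds whose dose series gives a full or clear partial fitted curve of increased nuclear translocation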; further: potency means the concentration at half of the fitted maximal effect)
Chain of Glucocorticoid receptor (Homo sapiens) (P04150 whole entry, looked up): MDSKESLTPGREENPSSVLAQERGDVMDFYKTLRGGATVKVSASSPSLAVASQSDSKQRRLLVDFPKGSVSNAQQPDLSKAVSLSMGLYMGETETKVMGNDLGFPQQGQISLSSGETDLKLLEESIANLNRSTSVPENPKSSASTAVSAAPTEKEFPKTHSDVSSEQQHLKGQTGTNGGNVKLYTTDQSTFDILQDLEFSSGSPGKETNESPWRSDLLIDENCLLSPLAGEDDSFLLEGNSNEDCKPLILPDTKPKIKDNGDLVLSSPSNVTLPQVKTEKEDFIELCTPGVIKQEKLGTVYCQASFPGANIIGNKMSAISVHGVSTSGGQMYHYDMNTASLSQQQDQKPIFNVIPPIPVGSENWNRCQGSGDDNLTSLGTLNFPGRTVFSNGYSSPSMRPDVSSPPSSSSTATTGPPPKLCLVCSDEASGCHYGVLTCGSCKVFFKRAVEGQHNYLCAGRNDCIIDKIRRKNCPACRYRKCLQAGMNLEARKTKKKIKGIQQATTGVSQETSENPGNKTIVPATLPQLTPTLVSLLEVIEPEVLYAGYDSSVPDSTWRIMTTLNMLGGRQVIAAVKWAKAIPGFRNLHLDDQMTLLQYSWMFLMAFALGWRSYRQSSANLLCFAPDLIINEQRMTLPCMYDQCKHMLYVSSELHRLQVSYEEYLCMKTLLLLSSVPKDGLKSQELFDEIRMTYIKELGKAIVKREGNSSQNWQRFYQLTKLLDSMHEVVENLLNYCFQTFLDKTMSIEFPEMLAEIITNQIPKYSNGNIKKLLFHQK

CC(=O)Oc1ccccc1C1OCCN1C(C)=O (stereo not given)
inactive: activity change, negative = inhibition [1] 14.2% | activity change, negative = inhibition [2] -10.3% | activity, negative = inhibition [3] 17% | Potency [4] > 20.6 µM

CC(NC(=O)NCCCn1ccnc1)(C(F)(F)F)C(F)(F)F
inactive: activity change, negative = inhibition [1] 18.8% | activity change, negative = inhibition [2] -6.4% | activity, negative = inhibition [3] 5.85% | Potency [4] > 20.6 µM

CCCCN1C(=O)C(O)=C(C(C)=O)C1c1ccc(OC)cc1OC (stereo not given)
inactive: activity change, negative = inhibition [1] 8.36% | activity change, negative = inhibition [2] 16.7% | activity, negative = inhibition [3] -4.22% | Potency [4] > 20.6 µM

CC(O)c1n(C)c(Cl)c[n+]1C (stereo not given)
inactive: activity change, negative = inhibition [1] 0.68% | activity change, negative = inhibition [2] -4.99% | activity, negative = inhibition [3] -4.96% | Potency [4] > 20.6 µM

C=CCn1c(SCC(=O)NC23CC4CC(CC(C4)C2)C3)nc(O)cc1=O
inactive: activity change, negative = inhibition [1] 8.04% | activity change, negative = inhibition [2] -3.75% | activity, negative = inhibition [3] -2.84% | Potency [4] > 20.6 µM

CC(=O)C1(C)OC(N)=C(C#N)C(c2ccccc2)C1(C#N)C#N (stereo not given)
inactive: activity change, negative = inhibition [1] 13.9% | activity change, negative = inhibition [2] -28.6% | activity, negative = inhibition [3] -4.54% | Potency [4] > 20.6 µM

CC(C)Cc1nc2n[nH]c(N)c2c2c1CCC2
inactive: activity change, negative = inhibition [1] 2.89% | activity change, negative = inhibition [2] 28.5% | activity, negative = inhibition [3] -5.62% | Potency [4] > 20.6 µM

CCOC(=O)C1CCN(c2ncnc3c2cnn3-c2ccc(OC)cc2)CC1
inactive: activity change, negative = inhibition [1] 4.62% | activity change, negative = inhibition [2] -5.45% | activity, negative = inhibition [3] 1.28% | Potency [4] > 20.6 µM

c1cncc(-c2nnc3sc(-c4ccco4)nn23)c1
inactive: activity change, negative = inhibition [1] -2.13% | activity change, negative = inhibition [2] 4.1% | activity, negative = inhibition [3] -6.03% | Potency [4] > 20.6 µM

Cc1cc(C)n(CC(=O)n2nc(C)cc2C)n1
inactive: activity change, negative = inhibition [1] 11.3% | activity change, negative = inhibition [2] -8.81% | activity, negative = inhibition [3] 8.01% | Potency [4] > 20.6 µM

COc1cccc(Cn2c(NCc3ccco3)nc3c2c(=O)n(C)c(=O)n3C)c1
inactive: activity change, negative = inhibition [1] -11% | activity change, negative = inhibition [2] -5% | activity, negative = inhibition [3] -24.4% | Potency [4] > 20.6 µM

CCOC(=O)c1c(C)n(C)c2ccc(OC)c(NC(=O)c3cccs3)c12
inactive: activity change, negative = inhibition [1] -7.29% | activity change, negative = inhibition [2] 5.2% | activity, negative = inhibition [3] -16.1% | Potency [4] > 20.6 µM

CCCCc1nc2n[nH]c(N)c2c2c1CCCC2
inactive: activity change, negative = inhibition [1] 20.3% | activity change, negative = inhibition [2] 1.99% | activity, negative = inhibition [3] 7.03% | Potency [4] > 20.6 µM

COc1ccc(/C(O)=C2/C(=O)C(=O)N(CCCN(C)C)C2c2ccccc2)cc1OC (stereo not given)
inactive: activity change, negative = inhibition [1] -9.48% | activity change, negative = inhibition [2] -0.461% | activity, negative = inhibition [3] 8.71% | Potency [4] > 20.6 µM

COC(=O)c1ccc(Cn2nnc3c(sc4nc(N5CCOCC5)c5c(c43)CCCC5)c2=O)o1
inactive: activity change, negative = inhibition [1] 0.759% | activity change, negative = inhibition [2] -21.1% | activity, negative = inhibition [3] -4.56% | Potency [4] > 20.6 µM

CC1(C)NC(=O)N(CC(O)Cn2nnc3ccccc32)C1=O (stereo not given)
inactive: activity change, negative = inhibition [1] 5.85% | activity change, negative = inhibition [2] 8.84% | activity, negative = inhibition [3] 6.79% | Potency [4] > 20.6 µM

O=C(NCc1ccco1)c1ccc(=O)oc1
inactive: activity change, negative = inhibition [1] 13.8% | activity change, negative = inhibition [2] 6.96% | activity, negative = inhibition [3] -6.97% | Potency [4] > 20.6 µM

COC(=O)c1c(-n2cnnn2)sc(C)c1C
inactive: activity change, negative = inhibition [1] -20.5% | activity change, negative = inhibition [2] 2.79% | activity, negative = inhibition [3] 6.13% | Potency [4] > 20.6 µM

OCCOCCNc1ncnc2c1cnn2-c1ccccc1
inactive: activity change, negative = inhibition [1] 7% | activity change, negative = inhibition [2] 1.59% | activity, negative = inhibition [3] -1.47% | Potency [4] > 20.6 µM

S=c1[nH]nc(-c2ccco2)n1C1CCCCC1
inactive: activity change, negative = inhibition [1] -7.16% | activity change, negative = inhibition [2] 12.4% | activity, negative = inhibition [3] 1.34% | Potency [4] > 20.6 µM

CCCSc1nc(O)c(C2OC(=O)c3c2ccc(OC)c3OC)c(=O)n1C (stereo not given)
inactive: activity change, negative = inhibition [1] 17.4% | activity change, negative = inhibition [2] -4.09% | activity, negative = inhibition [3] 3.93% | Potency [4] > 20.6 µM

NC(=O)/C(=N\O)c1ccccc1
inactive: activity change, negative = inhibition [1] -4.98% | activity change, negative = inhibition [2] 15.2% | activity, negative = inhibition [3] -0.233% | Potency [4] > 20.6 µM

Nc1nc2n(n1)C(c1cccs1)CC(c1ccc(Br)cc1)N2 (stereo not given)
inactive: activity change, negative = inhibition [1] 0.611% | activity change, negative = inhibition [2] 11% | activity, negative = inhibition [3] 4.42% | Potency [4] > 20.6 µM

COc1ccc(/C(O)=C2\C(=O)C(=O)N(Cc3ccco3)C2c2cc(OC)ccc2OC)cc1 (stereo not given)
inactive: activity change, negative = inhibition [1] 8.52% | activity change, negative = inhibition [2] -18% | activity, negative = inhibition [3] -17.9% | Potency [4] > 20.6 µM

O=C(c1cccc(Cl)c1)N1CCN(C(=O)c2ccccc2F)CC1
inactive: activity change, negative = inhibition [1] -14.3% | activity change, negative = inhibition [2] 0.199% | activity, negative = inhibition [3] -11.1% | Potency [4] > 20.6 µM
